Data published in PubChem BioAssay AID425 (Sanford-Burnham Center for Chemical Genomics, 2006).
Several values for one entry are separate records, joined by “and”; a condition that tells them apart may be missing. Identical values can stand only once. In all, about 110,000 compounds went through this assay and about 190 (0.17%) were called active. Rule as the data show it: active = inhibition above about 50%; inactive = the rest. The full list was thinned out, with actives kept by preference. Measured potencies and affinities stand elsewhere. The source holds several records for some structures; these can differ, active in one and inactive in another.

The molecules below were run against Dual specificity protein phosphatase 6 (Rattus norvegicus) (UniProt Q64346) (assay: inhibition of rat DUSP6 enzyme activity – biochemical, in vitro, primary screen (AID 425;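 also: plate controls were vehicle for no effect and reference inhibitor for full effect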)). Settings: recombinant MKP-3 phosphatase activity, fluorescence; at 20 µM; stronger effect = higher value.
Sequence of Dual specificity protein phosphatase 6 (Rattus norvegicus) (Q64346 whole entry, looked up): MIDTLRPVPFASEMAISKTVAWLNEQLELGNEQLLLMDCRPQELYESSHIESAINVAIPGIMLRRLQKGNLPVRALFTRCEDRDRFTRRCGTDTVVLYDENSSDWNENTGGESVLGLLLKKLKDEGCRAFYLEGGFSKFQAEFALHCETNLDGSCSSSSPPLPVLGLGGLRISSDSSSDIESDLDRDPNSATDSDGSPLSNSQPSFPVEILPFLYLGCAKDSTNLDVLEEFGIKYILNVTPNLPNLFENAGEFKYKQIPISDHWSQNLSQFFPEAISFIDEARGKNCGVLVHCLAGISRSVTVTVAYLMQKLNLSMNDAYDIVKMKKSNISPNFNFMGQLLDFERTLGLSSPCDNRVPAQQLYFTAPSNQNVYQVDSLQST

Row | SMILES | inhibition
1 | CC(=O)c1ccc(NC(=O)c2ccc3c(c2)OCCO3)cc1 | -4.6% (inactive)
2 | O=C1C(=O)c2ccccc2C(Cl)=C1Cl | 23% (inactive)
3 | O=C1CC(c2cccs2)CC2=C1C(c1ccsc1)Nc1ccccc1N2 (stereo not drawn) | -0.1% (inactive)
4 | CC(=O)N1CCC(C(=O)Nc2ccccc2)(N(Cc2ccccc2)C(=O)c2cccnc2)CC1 | -4.2% (inactive)
5 | O=C1c2ccccc2-c2onc3ccc(Oc4ccc(Cl)cc4)c1c23 | 92.2% (active)
6 | Oc1ccc(N=Cc2cc(Br)cc(Br)c2O)cc1 | 9.6% (inactive)
7 | Cc1ccc(C)n1-c1ccc(C(=O)O)c(Cl)c1 | 28.4% (inactive)
8 | Cn1cccc1/C=C1/C(=O)NC(=S)N(c2cccc(Cl)c2)C1=O | 60.6% (active)
9 | COc1ccc(C(=O)NCCn2ccc3ccccc32)cc1OC | -4.9% (inactive)
10 | CCCc1nc(SCC(=O)c2ccc(OC)cc2)c2c(=O)n(C)c(=O)n(C)c2n1 | -2.4% (inactive)
11 | O=C1N=C(N=Nc2c(O)[nH]c3ccccc23)S/C1=C/c1ccc(Br)cc1 | 53.2% (active)
12 | CN(C(=S)Nc1ccccc1)c1ccccc1 | 50.8% (active)
13 | CC(C(=O)NCc1ccccn1)N1C(=O)c2ccccc2C1=O (stereo not drawn) | -2.2% (inactive)
14 | Cn1c(O)c(N=NC(=O)COc2ccc3ccccc3c2)c2cc(Br)ccc21 | 3% (inactive)
15 | N/C(=N/O)c1nc(N2CCCCC2)nc(N2CCCCC2)n1 | -8.2% (inactive)
16 | O=[N+]([O-])c1ccc(C2Nc3c(I)cccc3C3C=CCC32)cc1 (stereo not drawn) | 4.4% (inactive)
17 | CCOC(=O)c1c2c(n(Cc3ccccc3)c1C)C(=O)C(=O)c1ccc(Br)cc1-2 | 34% (inactive)
18 | Cc1ccc(S(=O)(=O)/N=C2\C=C(Sc3ncn[nH]3)C(=O)c3ccccc32)cc1 | 98.1% (active)
19 | COc1ccc(-c2cc(C(=O)N/N=C(\C)c3ccc([N+](=O)[O-])cc3)[nH]n2)cc1 | 4% (inactive)
20 | Cc1ccc(C)n1-c1ccc(Br)cc1C(=O)O | 0.2% (inactive)
21 | O=C(NCc1cccs1)C1CCN(S(=O)(=O)N2CCCC2)CC1 | 3.1% (inactive)
22 | O=C(NC1(O)C(=O)c2ccccc2C1=O)c1ccccc1 | 21.6% (inactive)
23 | CC1=C/C(=N\OC2=C(O/N=C3/C=CC(=O)C(C)=C3)C(=O)c3ccccc3C2=O)C=CC1=O | 42.8% (inactive)
24 | COc1ccc(/C=C/C(=O)NCC(C)NC(=O)/C=C/c2ccc(OC)c(OC)c2)cc1OC (stereo not drawn) | 1.7% (inactive)

Row | SMILES | inhibition
25 | Cc1ccccc1NC(=O)C(C)NC(=O)C12CC3CC(CC(C3)C1)C2 (stereo not drawn) | 1.2% (inactive)
26 | COC(=O)C1=C(C)NC(=O)NC1c1ccc(OCCO)c(OC)c1 (stereo not drawn) | 4.3% (inactive)
27 | O=[N+]([O-])c1ccc(S(=O)(=O)NCCOc2ccccc2Cl)cc1 | -1.1% (inactive)
28 | O=C1CN(S(=O)(=O)CCOc2ccccc2)CC(=O)N1CCOc1ccccc1 | 3.6% (inactive)
29 | COn1c(C)c(C(C)=O)c2c3nonc3ccc21 | -7.8% (inactive)
30 | CC(=O)/C(C1=C(C(C)(C)C)C(=O)C(=O)C(C(C)(C)C)=C1)=C(/C)O | 6.5% (inactive)
31 | CCOC(=O)c1c(NC(=S)NCc2ccccc2)sc2c1CCC2 | 0% (inactive)
32 | O=C(CCCN1CCC(c2ccccc2)C1)c1ccc2c(c1)OCCO2 (stereo not drawn) | -3.4% (inactive)
33 | CCc1nn(CC(=O)NCCCN(CC)Cc2ccccc2)c(=O)c2cc3sccc3n12 | 2% (inactive)
34 | O=C(Nc1ncc(Cc2ccc(Cl)c(Cl)c2)s1)c1ccccc1Cl | 3.9% (inactive)
35 | CN(C)CCCNC(=O)c1ccc(F)cc1 | -0.5% (inactive)
36 | O=C(COc1ccc(Cl)cc1)Nc1nc(-c2ccc(Cl)cc2)cs1 | 2.6% (inactive)
37 | CC(c1nc2ccccc2n1C)C(O)c1ccccc1 (stereo not drawn) | -0.3% (inactive)
38 | CCOc1ccc(Nc2ccc3noc4c3c2C(=O)c2ccccc2-4)cc1 | 3.7% (inactive)
39 | CCOc1ccc(N(CC(=O)NCc2ccc(OC)cc2)S(=O)(=O)c2ccc(Br)cc2)cc1 | -0.5% (inactive)
40 | O=C(O)CCCCCN1C(=O)/C(=C2/C(=O)N(CC(=O)O)c3ccccc32)SC1=S | 1% (inactive)
41 | N#Cc1ccc2c(c1)nc1c3cccc4cccc(c(=O)n21)c43 | 66.7% (active)
42 | O=C1NN(c2ccccc2)C(=O)/C1=C/c1ccc([N+](=O)[O-])o1 | 56.6% (active)
43 | COc1cc(/C=C2\SC(=S)N(c3ccc(C)cc3C)C2=O)cc(Br)c1O | -2.7% (inactive)
44 | CC(=O)Nc1ccc(C(=O)NCc2ccccn2)cc1 | 1.3% (inactive)
45 | CCOC(=O)c1c2c(n(C)c1CO)C(=O)C(=O)c1ccc(Br)cc1-2 | 120% (active)
46 | CCOc1ccc(NC(=O)CSc2nc3ccc(OC)cc3[nH]2)cc1 | -0.2% (inactive)
47 | CC(=O)C(C(C)=O)C1=C(Cl)C(=O)C(=O)c2ccccc21 | 71% (active)
48 | CC(=O)C(C(C)=O)C1=CC(=O)C(=O)c2ccccc21 | 91.6% (active)

Row | SMILES | inhibition
49 | CC1(C)OC(=O)C(=Cc2ccc(-c3ccc(Cl)cc3Cl)o2)C(=O)O1 | 7.8% (inactive)
50 | O=C1C(=O)c2ccccc2C(O)=C1[N+](=O)[O-] | 106% (active)
51 | Cc1c(C(=O)O)cccc1-n1c(C)ccc1C | 25.2% (inactive)
52 | Cc1c(O)ccc2c1oc(=O)c1ccccc12 | 1.2% (inactive)
53 | O=C(NCCNc1ccc(Cl)cc1[N+](=O)[O-])c1ccccc1Cl | 1.9% (inactive)
54 | CCC(C(=O)NC1CCCC1)N(C(=O)Cn1nnc(-c2ccc(C)o2)n1)C(C)(C)C (stereo not drawn) | -14.3% (inactive)
55 | O=C(O)c1cc(-c2ccc(/C=C3/Sc4ccccc4C3=O)o2)ccc1O | 84.4% (active)
56 | O=C1NC(=S)N/C1=C/c1ccc(-c2cccc(Br)c2)o1 | 0.8% (inactive)
57 | COc1ccc(/C=C2\C=C(c3ccc(Br)cc3)OC2=O)cc1[N+](=O)[O-] | 5.6% (inactive)
58 | C/C(=N\NS(=O)(=O)c1ccc(C)cc1)C(C)(C)CC(=O)O | 0.4% (inactive)
59 | CCN(CC)CCCNC(=O)c1cc2nc(-c3ccc([N+](=O)[O-])cc3)cc(C(F)(F)F)n2n1 | 1.9% (inactive)
60 | COc1ccc(Cn2c3nc4ccccc4nc3c3c(=O)n(Cc4ccco4)c(C)nc32)cc1 | 8.3% (inactive)
61 | CC(NC(=O)C(=O)NCC1CCNCC1)c1ccccc1 (stereo not drawn) | 2.1% (inactive)
62 | CCCCNCCCOc1ccccc1CC | -0.3% (inactive)
63 | O=C(O)/C=C/C(=O)Nc1ccc(NC(=O)c2ccccc2)c(Cl)c1 | 1.5% (inactive)
64 | Nc1ccc(S(=O)(=O)O)c2cccc(O)c12 | 29.8% (inactive) and 64.8% (active)
65 | O=C(NCCCn1ccnc1)c1cnn2c(C(F)(F)F)cc(-c3ccc(Br)cc3)nc12 | 2.4% (inactive)
66 | Cc1ccc(C=C2C(=O)NC(=S)N(c3ccccc3Cl)C2=O)o1 | 11.8% (inactive)
67 | O=C1NC(=O)/C(=C\c2cc3c(cc2Br)OCO3)S1 | 1.1% (inactive)
68 | O=c1[nH]c(=O)n(-c2ccccc2Cl)c(O)c1C=C1C=CC=N1 | 3.3% (inactive)
69 | O=[N+]([O-])c1ccc(C=Nc2ccc(Br)c(Cl)c2)s1 | -1.9% (inactive)
70 | CCC(=O)N1c2ccc(S(=O)(=O)CCC(=O)N3CCn4c3nc3ccccc34)cc2CC1C (stereo not drawn) | 6.1% (inactive)
71 | Cc1ccc(-c2nc(NC(=O)CSc3nnnn3-c3ccccc3)ns2)cc1 | 2.1% (inactive)
72 | O=c1/c(=C\c2ccc(-c3cccc(Br)c3)o2)sc2nc3ccccc3n12 | 1.3% (inactive)

Row | SMILES | inhibition
73 | COc1cc2cc(=O)n(Cc3ccccc3)c(C)c2cc1OC | 70.3% (active)
74 | N#Cc1c(N)nc2c(c1-c1ccc3c(c1)OCO3)CCCCC2 | -0.9% (inactive)
75 | CNS(=O)(=O)c1cc(O)c2c(S(=O)(=O)NC)cccc2c1 | 6% (inactive)
76 | O=C(Cc1ccccc1)Nc1ccccc1C(=O)N1CCN(Cc2ccccc2)CC1 | 2.5% (inactive)
77 | O=c1c[n+]([O-])c2ccccc2n1OCc1ccccc1 | 0% (inactive)
78 | CC(C)(C)c1ccc(OCC(=O)NC2CCS(=O)(=O)C2)cc1 (stereo not drawn) | 3% (inactive)
79 | CCCCOC(=O)c1ccc(NC(=O)c2cncc(Br)c2)cc1 | 2.8% (inactive)
80 | O=C(CSc1ccc(C(=O)O)cc1)Nc1ccccc1 | 0.1% (inactive)
81 | O=C(Cn1c(NCCCO)nc2ccccc21)c1ccco1 | -11.1% (inactive)
82 | Cc1cc2nc(-c3cccc(NC(=O)c4ccc(Br)o4)c3)oc2cc1C | 3.2% (inactive)
83 | O=C(Nc1ccc(-c2nc3ccccc3[nH]2)cc1)c1ccc(Cl)c(Cl)c1 | 51.8% (active)
84 | O=C(Nc1ccc(NC(=O)c2ccc(-c3ccc(Br)cc3)o2)cc1)c1ccco1 | -1.3% (inactive)
85 | COCCOC(=O)C1=C(C)NC(=O)CC1c1cccc(Cl)c1 (stereo not drawn) | 3.6% (inactive)
86 | O=C(O)C1Nc2c(cccc2[N+](=O)[O-])C2C=CCC12 (stereo not drawn) | 79% (active)
87 | COc1ccc(C(=O)NC(=S)Nc2ccc(I)cc2)cc1 | 1.2% (inactive)
88 | O=C(Nc1cccc(-c2nc3ccccc3[nH]2)c1)c1ccco1 | 3.5% (inactive)
89 | COc1ccc(/C=N/NC(=O)c2cc(-c3ccc(Cl)cc3)n[nH]2)cc1 | 3.6% (inactive)
90 | Cc1ccc(/C=N/n2cnnc2)cc1[N+](=O)[O-] | -0.6% (inactive)
91 | COc1ccccc1N1C(=O)C2C3C=CC(O3)C2C1=O (stereo not drawn) | -2.7% (inactive)
92 | Cn1c(/C=C/c2ccc(Br)cc2)nc2ccccc2c1=O | 0.8% (inactive)
93 | CCc1ccc(N2C(=O)/C(=C/c3ccc(I)o3)C(=O)NC2=S)cc1 | 104% (active)
